# Screens (PubChem BioAssay)
# JMJD2E inh: qHTS Assay for Inhibitors of Human Jumonji Domain Containing 2E (JMJD2E) | Lysine-specific demethylase 4E (Homo sapiens), B2RXH2 | JMJD2E catalytic domain, FDH-coupled NADH fluorescence (FDH is formaldehyde dehydrogenase) | Potency, µM (doses to about 57.1 µM), without a hit: top-dose activity change, negative = inhibition, usual class: inhibitors | 230,000 tested, 1.6% active | AID 2147, 2009; active means well fitted inhibition curve with a large enough effect, not every such curve was filed as active; inconclusive means small, poorly fitted or top-dose-only effect, or another doubt; inactive means no such curve, though single readings can be large or run the other way;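 further: potency means the concentration at half of the fitted maximal effect; 0% = wells with enzyme and -100% = buffer wells without enzyme; nearly all actives have a fitted effect of over 50% in size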
# Lamin A splicing: qHTS Assay for Modulators of Lamin A Splicing. HeLa LMNA splicing GFP/RFP minigene ratio, 48 h. Potency, µM (highest dose often 46.1 µM), without a hit: at the highest dose ratio change, negative = inhibition, actives largely listed as inhibitors. 200,000 tested, 0.01% active. AID 1487, 2009; active means well fitted inhibition curve with a large enough effect in the signal ratio, with a control signal flat, not every such curve was filed as active; inconclusive means small, poorly fitted or top-dose-only effect, or effect the other way, or a change in a side signal; the % refers to the signal ratio; further: potency means the concentration at half of the fitted maximal effect; on the % scale 0 is the no-effect control and ±100 the full control effect
#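 Read-out is the ratio of GFP to DsRed2 object intensity, acquired by 488 nm laser-scanning cytometry on HeLa lamin A-EGFP minigene reporter cells. Compound incubation 48 hrs at 37 °C in Opti-MEM with 2% FBS; DMSO 0.5% final.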
# miR-21 act: qHTS Assay for Modulators of miRNAs and/orActivators of miR-21; Potency, µM (highest dose often 38.3 µM), inactives show at the top dose activity change, positive = activation, most hits filed as activators; AID 2288, 2010; HeLa miR-21 FLuc reporter, luciferase, 48 h; 340,000 tested, under 10 active;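 further: % of control where 0% means no effect; miR-21 action dims this reporter so a rising signal means less miR-21 action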
#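 Luminescence from a firefly luciferase reporter carrying a miR-21 binding site downstream, stably expressed under a CMV promoter in HeLa cells that make miR-21 endogenously, reports miRNA modulation after 48 h compound exposure up to approximately 40uM final.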
# G9a block: qHTS Assay for Inhibitors of Histone Lysine Methyltransferase G9a; 350,000 tested, 8.8% active; G9a H3K9 monomethylation, AlphaScreen, 2 h; Histone-lysine N-methyltransferase EHMT2 (Homo sapiens), Q96KQ7; Potency, µM (titrated, usually from 102 µM), inactives show at the highest dose activity, negative = inhibition, actives largely listed as inhibitors; AID 504332, 2011; further: potency means the concentration at half of the fitted maximal effect; on the % scale 0 is the no-effect control and ±100 the full control effect; nearly all actives have a fitted effect of over 75% in size
# Target sequence (Q96KQ7 913-1193 limits assumed): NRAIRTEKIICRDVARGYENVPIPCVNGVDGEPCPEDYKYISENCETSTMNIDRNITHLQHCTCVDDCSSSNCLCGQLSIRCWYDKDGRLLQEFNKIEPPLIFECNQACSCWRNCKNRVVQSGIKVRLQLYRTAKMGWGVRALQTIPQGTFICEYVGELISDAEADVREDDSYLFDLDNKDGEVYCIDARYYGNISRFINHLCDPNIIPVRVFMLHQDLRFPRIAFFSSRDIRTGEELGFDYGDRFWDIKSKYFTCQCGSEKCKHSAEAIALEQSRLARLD
#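 Step 1: enzyme (final 20 nM) with compound, 15 min RT. Step 2: substrate peptide 500 nM and SAM 20 uM, 2 h RT. Step 3: anti-H3K9me1 antibody and AlphaScreen beads, 10 min, then plate read.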
# ALDH1A1 block: qHTS Assay for Inhibitors of Aldehyde Dehydrogenase 1 (ALDH1A1); Purified ALDH1A1, NADH fluorescence, propionaldehyde substrate; 220,000 tested, 7.3% active; Aldehyde dehydrogenase 1A1 (Homo sapiens), P00352; AID 1030, 2008; Potency, µM (doses to about 75.3 µM), without a hit: at the highest dose activity, negative = inhibition, most hits filed as inhibitors; active means well fitted inhibition curve with a large enough effect, not every such curve was filed as active; inconclusive means small, poorly fitted or top-dose-only effect, or another doubt; inactive means no such curve, though single readings can be large or run the other way;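 further: potency means the concentration at half of the fitted maximal effect; plate controls were no enzyme wells and a reference inhibitor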
# Target sequence (P00352 whole entry, looked up): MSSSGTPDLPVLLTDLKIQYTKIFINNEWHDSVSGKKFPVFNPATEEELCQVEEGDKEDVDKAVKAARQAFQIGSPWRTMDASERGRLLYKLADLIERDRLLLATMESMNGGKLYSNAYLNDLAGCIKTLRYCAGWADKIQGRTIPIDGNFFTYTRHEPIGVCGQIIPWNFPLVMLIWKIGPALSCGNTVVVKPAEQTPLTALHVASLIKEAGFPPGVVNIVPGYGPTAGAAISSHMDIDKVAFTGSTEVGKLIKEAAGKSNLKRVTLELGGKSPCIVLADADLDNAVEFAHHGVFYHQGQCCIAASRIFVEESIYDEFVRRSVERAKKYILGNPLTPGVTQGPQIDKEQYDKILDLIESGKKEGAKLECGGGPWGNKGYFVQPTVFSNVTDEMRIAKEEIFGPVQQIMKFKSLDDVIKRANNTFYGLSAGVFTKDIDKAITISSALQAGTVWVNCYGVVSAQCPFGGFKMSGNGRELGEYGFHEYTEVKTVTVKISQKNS
# Sfp inh: qHTS Assay for Inhibitors of Bacillus subtilis Sfp phosphopantetheinyl transferase (PPTase) | 310,000 tested, 3.5% active | 4'-phosphopantetheinyl transferase ffp (Bacillus subtilis), Q9F4F7 | Biochemical Sfp PPTase activity, qHTS | Potency, µM, for inactives: largest response in the series, negative = inhibition, hits mostly inhibitors;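 further: the enzyme is Sfp with the accession as filed and its product quenches rhodamine fluorescence; potency means the concentration at half of the fitted maximal effect; 0% = enzyme reaction without inhibitor and -100% = no enzyme wells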
#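 Reaction rates are the 30-min fluorescence difference (ex 525, em 598 nm) in wells containing 15 nM Sfp, 5 uM rhodamine-CoA and 12.5 uM BHQ-2-YbbR at pH 7.6 with 10 mM MgCl2.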
# Active calls of the source: *; ? = inconclusive; · = no result shown; ! = not active in a repeat; [ ] = dose if it differs, or a comment. Only some compounds are listed: those with a hit (about 13% of all), similar ones and a draw of the others. Unless noted, the call rests on the fitted dose curve; in most records, active means well fitted curve in the direction sought with a large enough effect; inconclusive means small, poorly fitted or top-dose-only effect, or another doubt; inactive means no such curve, though single readings can be large; an effect the other way counts as inactive or inconclusive.
SMILES,JMJD2E inh,Lamin A splicing,miR-21 act,G9a block,ALDH1A1 block,Sfp inh
O=C(CCCN1C(=O)c2cccc3cccc(c23)C1=O)N1CCN(c2ccccn2)CC1,-4%,?,-16%,6%[59 µM],-12%,5%
COc1ccc(Nc2nc(-c3ccccc3O)nc3ccccc23)cc1,·,·,12%,20%[2.33 µM],·,9%
Oc1c(C(c2ccco2)N2CCOCC2)sc2ncnn12 (stereo not drawn),?,0%,0%,40µM*,14µM*,40µM*
COc1ccccc1CNC(=S)Nc1ccc2nc(N3CCN(C)CC3)cc(C)c2c1,?,·,11%,-10%[59 µM],-18%,56µM*
CCN(Cc1ccncc1)Cc1ccc(OC)cc1OC,·,·,-2%,?,·,-6%
COc1cc(OC)cc(C(=O)NNC(=S)Nc2ccc(S(N)(=O)=O)cc2)c1,-3%,·,16%,-20%[59 µM],11µM*,-8%
COc1ccc2sc(N(CCCN(C)C)C(=O)c3ccc(S(=O)(=O)N4CCc5ccccc5C4)cc3)nc2c1,·,·,·,32µM*,·,·
N#CCCN(C(=S)NC(=O)c1cccs1)c1ccccc1F,·,·,·,4µM*,·,·
COc1ccc2oc(=O)c(C(=O)Nc3ccccc3C)cc2c1,·,·,-52%,4%[0.501 µM],·,?
O=c1c2sccc2[nH]c(=S)n1Cc1ccccc1,2%,14%,-13%,10µM*,?,-18%
Cc1cccc(OCCCCCn2ccnc2)c1C,5%,?,10%,-24%,?,-2%
CCOc1ccc(C2/C(=C(/O)c3ccc(S(=O)(=O)N4CCCCC4)cc3)C(=O)C(=O)N2CCCOC)cc1OC (stereo not drawn),·,·,1%,79µM*,·,-12%
O=C(c1ccc(Sc2cccc(Cl)c2)c([N+](=O)[O-])c1)N1CCN(c2ccccn2)CC1,10%,·,4%,16µM*,-7%,7%
O=C(CSCc1nc2scc(-c3cccs3)c2c(=O)[nH]1)Nc1ccccn1,·,·,-9%,·,·,6%
COc1ccccc1N1CCN(Cc2ccc(-c3ccccc3[N+](=O)[O-])o2)CC1,·,·,2%,45µM*,·,?
CCN(CC)CCCNC(=O)c1cn(C)c2ccc(S(=O)(=O)N3CCOCC3)cc2c1=O,·,·,2%,10%[59 µM],·,·
Cc1nn(-c2cc(N3CCCCC3)ccc2[N+](=O)[O-])c(=O)c2ccccc12,-1%,-6%,-10%,?,-10%,4%
O=C(COC(=O)COc1ccccc1[N+](=O)[O-])Nc1ccccc1Br,-1%,-8%,-3%,20%[59 µM],18µM*,-12%
COc1ccc(CCNC(=O)c2ccc(CNS(=O)(=O)c3ccccc3)cc2)cc1OC,8%,-12%,21%,12%[59 µM],2.5µM*,13%
CC1CC(C)CN(CCCn2c(=S)[nH]c3ccccc3c2=O)C1 (stereo not drawn),6%,16%,-3%,79µM*,-4%,4%
C=CCn1nnnc1SCC(=O)Nc1cccc(C(F)(F)F)c1,·,·,-2%,17%,·,4%
COc1ccccc1N(C)S(=O)(=O)c1ccc(C(=O)OCC(=O)N(C)c2ccccc2)cc1,-2%,-5%[46 µM],4%,17%,32µM*,-15%
COc1ccc(-c2n(Cc3ccccc3)c3ccccc3[n+]2Cc2ccccc2)cc1,?,·,?,·,?,-19%
COc1ccc(/C=C(\C#N)C(N)=O)cc1OC,·,·,·,·,-7%[13.5 µM],·
O=C(c1cc2ccccc2o1)N1CCOCC1,·,·,·,-2%,·,·
SMILES,JMJD2E inh,Lamin A splicing,miR-21 act,G9a block,ALDH1A1 block,Sfp inh
COC(=O)C1=C(C)NC(=O)/C1=C\c1ccco1,6%,?,-1%,-50%,-6%,-3%
CNC(=S)N/N=C1\C(=O)c2cccc3cccc1c23,6%,?,-5%,6%[0.501 µM],?,-11%
CC1CN(C(=O)c2ccc(COc3ccc4ccccc4c3)o2)CC(C)O1 (stereo not drawn),-8%,·,-36%,11%[0.501 µM],?,-28%
c1ccc(-c2nc(NCCCn3ccnc3)c3oc4ccccc4c3n2)cc1,8%,-5%,13%,18µM*,1%,-10%
O=C(NCCc1ccccc1)c1ccc(CSc2nc3cccnc3n2Cc2ccccc2)cc1,·,?,-5%,-40%[59 µM],·,·
CC1=C(C)NC(=S)SC1,-4%,2%,-4%,?,22µM*,?
CC(C)(C)c1cc[n+](/C(C(=S)Nc2ccccc2F)=C(/[O-])c2ccc3c(c2)OCCO3)cc1,-18%,·,-37%,?,14µM*,20µM*
CN(C)CCC=C1c2ccccc2C=Cc2ccccc21,-10%,?,·,14µM*!,7%[13.5 µM],13%
CC(=O)N1CCOc2ccc(S(=O)(=O)N3CCC(C(=O)NCc4ccc(F)cc4)CC3)cc21,·,·,4%,17%[59 µM],·,22%
COc1ccc(OC)c(NC(=O)CSc2nccn2-c2cc(C)cc(C)c2)c1,·,-10%[46 µM],2%,16µM*,·,·
c1ccc(Nc2nc(NCc3ccco3)c3ccccc3n2)cc1,?,·,?,50µM*,·,16µM*
Nc1ccc([N+](=O)[O-])c(N)c1,·,·,·,·,-6%,·
O=C(CSc1nc2ccccc2s1)NNC(=O)Nc1ccc(Cl)c(Cl)c1,4%,-7%,-2%,7%[59 µM],2%,6%
CC(C)c1ccc(NC(=O)C2CSC3(C)CCC(=O)N23)cc1 (stereo not drawn),·,·,-18%,?,·,10%
COc1ccc(NC(=O)CCc2nc3cccnc3n2-c2ccccc2)c(OC)c1,·,·,-4%,?,·,·
Cn1c(SCC(=O)Nc2ccc3nc(SCC(=O)N4CCCC4)sc3c2)nnc1-c1ccccc1,-10%,-11%,9%,?,22µM*,-22%
N#Cc1c(C(F)(F)F)cc(-c2ccc(Cl)c(Cl)c2)nc1SCCN1CCOCC1,-1%,3%,0%,56µM*,2%,17%
COc1ccc(CCn2c(C)cc(C(=O)CCl)c2C)cc1OC,-16%,?,20%,?,0.11µM*,16%
Fc1ccc(N2CCN(c3ncnc4[nH]ncc34)CC2)cc1,·,?,-20%,-1%[59 µM],·,·
COC(=O)c1ccc(C(=O)OC)nc1,11%,2%,1%,3%[59 µM],-1%,24%
Cc1sc(NC(=O)c2cccs2)c(C(N)=O)c1C,-3%,-7%,-33%,4µM*,11µM*,40µM*
